# This is part of a sample that, as a whole, favours compounds with a hit. Of some 83,000 tested, about 20% had one in any assay.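 How to read the values: 0–100, growth inhibition (40 = 60% inhibited); 0, no net growth; -100 to 0, cell death (-40 = 40% of starting cells died; -100 = all dead).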 Values without a mark were called inactive. Calls of active or inactive are those of the source. The calls were made as follows: active = growth percent below 10; inactive = the rest.
# What was measured:
# Assay in all cases: NCI-60 one-dose screen, 48 h (100 = growth as untreated, 0 = no growth, -100 = all killed)
# Settings in all cases: 10 µM unless noted
# NCI-H23 lung = system: NCI-H23 lung
# NCI-H226 lung = system: NCI-H226 lung
# NCI-H322M lung = system: NCI-H322M lung
# HOP-62 NSCLC = system: HOP-62 NSCLC
# NCI-H460 lung = system: NCI-H460 lung
# HOP-92 NSCLC = system: HOP-92 NSCLC
# NCI-H522 lung = system: NCI-H522 lung
# A549/ATCC NSCLC = system: A549/ATCC NSCLC
# 786-0 renal = system: 786-0 renal
# COLO 205 colon = system: COLO 205 colon
# DU-145 prostate = system: DU-145 prostate
# K-562 leukemia = system: K-562 leukemia
# MALME-3M melanoma = system: MALME-3M melanoma
# MDA-MB-231 breast = system: MDA-MB-231 breast
# RXF 393 renal = system: RXF 393 renal
# SF-268 CNS = system: SF-268 CNS
# SF-539 CNS = system: SF-539 CNS
# UACC-257 melanoma = system: UACC-257 melanoma
# M14 melanoma = system: M14 melanoma
# SF-295 CNS = system: SF-295 CNS
Structure (SMILES),growth (NCI-H23 lung),growth (NCI-H226 lung),growth (NCI-H322M lung),growth (HOP-62 NSCLC),growth (NCI-H460 lung),growth (HOP-92 NSCLC),growth (NCI-H522 lung),growth (A549/ATCC NSCLC) [%],growth (786-0 renal),growth (COLO 205 colon),growth (DU-145 prostate),growth (K-562 leukemia),growth (MALME-3M melanoma),growth (MDA-MB-231 breast),growth (RXF 393 renal),growth (SF-268 CNS),growth (SF-539 CNS),growth (UACC-257 melanoma) [%],growth (M14 melanoma),growth (SF-295 CNS)
Fc1ccc2nc(-c3cc(-c4ccc5c(c4)OCO5)n[nH]3)[nH]c2c1,64%,66.1%,64.9%,75.5%,40.9%,64.9%,33.7%,60.1,56.8%,84.7%,78.3%,15.5%,57.7%,67.6%,63.1%,77.5%,56.3%,84.9,–,–
c1ccc2[nH]c(-c3cc(-c4ccc5c(c4)OCO5)n[nH]3)nc2c1,68.8%,70.7%,67.1%,62.6%,46.4%,119%,32.9%,58.8,55.7%,70.3%,69.1%,36.3%,38.2%,65%,59.6%,70.5%,52.4%,66.4,45.8%,–
C=C1C(=O)O[C@H]2[C@H]1CC/C(Cn1cc(-c3ccc(F)cc3)nn1)=C\CC[C@@]1(C)O[C@@H]21,5.71% (active),-31.3% (active),80.6%,44.4%,77.4%,-67.7% (active),-80.4% (active),60.2,-71.5% (active),-84.4% (active),-71.3% (active),-20.3% (active),-58.1% (active),-46.2% (active),-68.1% (active),5.29% (active),-34.6% (active),–,-40.3% (active),86.4%
COC(=O)[C@]12CC[C@@H](C)[C@H](C)[C@@H]1C1=CC[C@@H]3[C@@]4(C)C(c5ncon5)=C[C@@](C)(CO)C4=CC[C@@]3(C)[C@]1(C)CC2,-26.2% (active),-34.7% (active),21.8%,-8.97% (active),-33.4% (active),-49.9% (active),-77.5% (active),29.5,-23.8% (active),-46% (active),-71.5% (active),-21.2% (active),-73.6% (active),-49.3% (active),-73.2% (active),-7.68% (active),-86.2% (active),–,-58.5% (active),-46.8% (active)
COc1ccc(-c2nc(Nc3ccc(-c4nc5ccccc5[nH]4)cc3)nc(N3CCOCC3)n2)cc1,11.3%,17.1%,27%,-27.3% (active),0.132% (active),-6.57% (active),11.9%,11.2,-60% (active),-43.7% (active),38.5%,-22% (active),-65.7% (active),5.74% (active),-67.5% (active),34.1%,0.307% (active),–,-7.64% (active),-63.5% (active)
CC(=O)O[C@@H]1CCN2C(=O)N(C)c3ccccc3[C@@H]2C1,98.7%,109%,108%,104%,104%,111%,96.4%,95,101%,114%,121%,93.5%,94.7%,111%,115%,113%,97.7%,–,101%,88.9%
c1ccc2[nH]c(-c3ccc(Nc4nc(N5CCCCC5)nc(N5CCOCC5)n4)cc3)nc2c1,19.7%,32.7%,35%,-45.2% (active),0.809% (active),43.3%,9.25% (active),13.9,-57.3% (active),-61.3% (active),39%,-6.74% (active),-50.2% (active),23.1%,-56.1% (active),33.8%,7.95% (active),–,-24.5% (active),-51.4% (active)
O=c1c2sc3ncc(Br)cc3c2ncn1-c1cccc(Cl)c1,87.4%,87.3%,48.2%,60.3%,24.9%,72.7%,82.8%,43,89%,86.3%,53.3%,81.9%,52.5%,49.5%,73.6%,64.1%,81.4%,88.4,76%,–
COc1cc2c(cc1OC)C(=O)/C(=C/c1cc(-c3ccc4c(c3)OCO4)n[nH]1)C2,22.4%,47.1%,-5.69% (active),-52.5% (active),-82.2% (active),-4.09% (active),-63.6% (active),27.8,-89.8% (active),7.58% (active),1.19% (active),-41.5% (active),43.7%,24.6%,-39.8% (active),-53.4% (active),-80.9% (active),77.1,5.68% (active),–
COc1ccc(C(=O)c2cc(OC)c(OC)c(OC)c2)cc1/C=C/C(=O)c1cc(OC)c(OC)c(OC)c1,79.9%,89.5%,91.2%,117%,83.7%,83.8%,84%,92.9,104%,95.5%,83.4%,99.8%,86.1%,62.8%,70%,88.7%,94%,81.6,81.4%,–
NC(Cc1ccc(O)cc1)C(=O)N/N=C/c1ccccc1O (centres undefined),99.9%,103%,94%,105%,108%,56.6%,96.6%,97.5,104%,123%,105%,105%,80.2%,109%,115%,104%,104%,101,98.7%,–
C[N+](C)(CCCCCC[N+](C)(C)C1c2ccccc2-c2ccccc21)C1c2ccccc2-c2ccccc21,103%,108%,131%,113%,109%,117%,80.9%,102,112%,106%,118%,99.5%,104%,115%,113%,111%,102%,103,106%,–
Cc1[c-]onc1C.Cc1[c-]onc1C.[Ag].[Ag].[NH-]S(=O)(=O)c1ccc(N=Nc2cc(N=Nc3ccc(S([NH-])(=O)=O)cc3)c3c(NC(=O)C(Cl)Cl)cccc3c2OC(=O)C(Cl)Cl)cc1,94.8%,94.8%,96%,84.7%,57.3%,6.01% (active),-85.7% (active),80.5,104%,-46.9% (active),70.5%,59.7%,7.7% (active),45.8%,89.2%,84.5%,92.8%,78.5,103%,–
Cc1ccc(Nc2c(C(N)=O)cnc3ccc(S(=O)(=O)Nc4cc(C)on4)cc23)cc1,95.1%,95%,95.8%,89.8%,103%,84.1%,92.2%,103,106%,101%,109%,117%,108%,99.5%,105%,104%,92.7%,101,100%,–
O=c1c(CNc2ccc(S(=O)(=O)Nc3ncccn3)cc2)coc2ccccc12,102%,103%,97.1%,93%,105%,102%,89.7%,93.5,102%,105%,108%,100%,94%,99.9%,103%,108%,95.2%,108,99.2%,–

# — PubChem BioAssay (NCI)
